The full ranking holds about 16,000 sequences; the median of “rpm ratio (pull-down/input)” is about 0.94, and the highest 2% start at about 1.7. What follows is part of a selection rich in the highest values, with near analogues and random picks from the rest.

This test has as its target T1, MBP-FoxP1dN (Mus musculus, UniProt P58462 326-579).
T1 sequence: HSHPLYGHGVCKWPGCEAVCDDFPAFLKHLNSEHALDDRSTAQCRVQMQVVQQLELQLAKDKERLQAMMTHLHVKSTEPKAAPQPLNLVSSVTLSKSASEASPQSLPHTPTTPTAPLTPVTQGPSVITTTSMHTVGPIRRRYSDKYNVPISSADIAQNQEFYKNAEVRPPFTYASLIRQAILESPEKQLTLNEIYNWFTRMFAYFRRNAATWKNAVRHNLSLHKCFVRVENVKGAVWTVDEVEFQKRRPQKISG
Kind of test: PD-seq (MBP pull-down with sequencing); 20 mM Tris-HCl pH 7.5, 100 mM NaCl, 1.5 mM MgCl2, 0.4 uM protein, 0.1 uM dsDNA library, 30 min, room temperature, amylose pull-down; high values mean tight binding. Conditions: protein: recombinant; tags: His6-MBP; chain copies: 2; dsDNA, one strand shown. In short, it runs like this:
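Protein and DNA were mixed at 0.4 µM and 0.1 µM and held for 30 min at room temperature in Tris pH 7.5 buffer with NaCl and MgCl2; the protein was a His6-MBP-tagged, N-terminally truncated mouse FoxP3 or FoxP1 fragment from E. coli, and the DNA a Klenow-filled double-stranded degenerate library. Amylose resin captured the complexes, which were washed three times. Binding is read as reads-per-million enrichment of pull-down versus input after Illumina sequencing, with replicates pooled.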
In the case of “GATGATTGTTCTCCCAGCTGATGAATTGGCACAATCGAGTAAACAAATTTTCCTAATCTTTCTGTTCAAGCGCCATCTAC”, the binding signal is 1.34 RPM ratio (pull-down/input).

With “GATGATTGTTCTCCCAGCTGATGAATTTTGTACTTCGAGTAAACAAATTTTCCTAATCTTTCTGTTCAAGCGCCATCTAC”, the binding signal was 0.97 RPM ratio (pull-down/input).

As for “GATGATTGTTCTCCCAGCTGATGAATTGCTATGCTCGAGTAAACAAATTTTCCTAATCTTTCTGTTCAAGCGCCATCTAC”, the binding signal was 1.01 RPM ratio (pull-down/input). For “GATGATTGTTCTCCCAGCTGATGAATTCGGCCTATCGAGTAAACAAATTTTCCTAATCTTTCTGTTCAAGCGCCATCTAC” the value was 0.817 RPM ratio (pull-down/input); for “GATGATTGTTCTCCCAGCTGATGAATTTGTAATGTCGAGTAAACAAATTTTCCTAATCTTTCTGTTCAAGCGCCATCTAC”, 1.26 RPM ratio (pull-down/input).

“GATGATTGTTCTCCCAGCTGATGAATTGTTTTGGTCGAGTAAACAAATTTTCCTAATCTTTCTGTTCAAGCGCCATCTAC”: the binding signal was 2.02 RPM ratio (pull-down/input). For “GATGATTGTTCTCCCAGCTGATGAATTTGCTTACTCGAGTAAACAAATTTTCCTAATCTTTCTGTTCAAGCGCCATCTAC” the value was 1.69 RPM ratio (pull-down/input); for “GATGATTGTTCTCCCAGCTGATGAATTTATTTAGTCGAGTAAACAAATTTTCCTAATCTTTCTGTTCAAGCGCCATCTAC”, 1.76 RPM ratio (pull-down/input). For “GATGATTGTTCTCCCAGCTGATGAATTTTTACAATCGAGTAAACAAATTTTCCTAATCTTTCTGTTCAAGCGCCATCTAC” the value was 1.23 RPM ratio (pull-down/input); for “GATGATTGTTCTCCCAGCTGATGAATTGGCCAACTCGAGTAAACAAATTTTCCTAATCTTTCTGTTCAAGCGCCATCTAC”, 0.833 RPM ratio (pull-down/input). The figure for “GATGATTGTTCTCCCAGCTGATGAATTCTTTTATTCGAGTAAACAAATTTTCCTAATCTTTCTGTTCAAGCGCCATCTAC” is 1.13 RPM ratio (pull-down/input). Regarding “GATGATTGTTCTCCCAGCTGATGAATTGTAATTGTCGAGTAAACAAATTTTCCTAATCTTTCTGTTCAAGCGCCATCTAC”, the binding signal was 1.39 RPM ratio (pull-down/input). For “GATGATTGTTCTCCCAGCTGATGAATTTCTTTTGTCGAGTAAACAAATTTTCCTAATCTTTCTGTTCAAGCGCCATCTAC”, the binding signal is 0.952 RPM ratio (pull-down/input). The figure for “GATGATTGTTCTCCCAGCTGATGAATTAAATATGTCGAGTAAACAAATTTTCCTAATCTTTCTGTTCAAGCGCCATCTAC” is 1.07 RPM ratio (pull-down/input); for “GATGATTGTTCTCCCAGCTGATGAATTTTTTGTTTCGAGTAAACAAATTTTCCTAATCTTTCTGTTCAAGCGCCATCTAC” it is 1.13 RPM ratio (pull-down/input). As to “GATGATTGTTCTCCCAGCTGATGAATTGATTATATCGAGTAAACAAATTTTCCTAATCTTTCTGTTCAAGCGCCATCTAC”, the binding signal is 1.26 RPM ratio (pull-down/input). Turning to “GATGATTGTTCTCCCAGCTGATGAATTATCTTTCTCGAGTAAACAAATTTTCCTAATCTTTCTGTTCAAGCGCCATCTAC”, the binding signal is 0.948 RPM ratio (pull-down/input). The figure for “GATGATTGTTCTCCCAGCTGATGAATTTTTTATATCGAGTAAACAAATTTTCCTAATCTTTCTGTTCAAGCGCCATCTAC” is 1.08 RPM ratio (pull-down/input). Turning to “GATGATTGTTCTCCCAGCTGATGAATTTGTGTTGTCGAGTAAACAAATTTTCCTAATCTTTCTGTTCAAGCGCCATCTAC”, the binding signal was 2.64 RPM ratio (pull-down/input). The figure for “GATGATTGTTCTCCCAGCTGATGAATTTCGCAAGTCGAGTAAACAAATTTTCCTAATCTTTCTGTTCAAGCGCCATCTAC” is 0.831 RPM ratio (pull-down/input). On to “GATGATTGTTCTCCCAGCTGATGAATTCAATTGATCGAGTAAACAAATTTTCCTAATCTTTCTGTTCAAGCGCCATCTAC”, for which the binding signal is 1.02 RPM ratio (pull-down/input). The figure for “GATGATTGTTCTCCCAGCTGATGAATTGCCGTAATCGAGTAAACAAATTTTCCTAATCTTTCTGTTCAAGCGCCATCTAC” is 1.39 RPM ratio (pull-down/input); for “GATGATTGTTCTCCCAGCTGATGAATTAGCCGTATCGAGTAAACAAATTTTCCTAATCTTTCTGTTCAAGCGCCATCTAC” it is 0.934 RPM ratio (pull-down/input); for “GATGATTGTTCTCCCAGCTGATGAATTTGACGAATCGAGTAAACAAATTTTCCTAATCTTTCTGTTCAAGCGCCATCTAC” it is 0.846 RPM ratio (pull-down/input).

“GATGATTGTTCTCCCAGCTGATGAATTTCTATTTTCGAGTAAACAAATTTTCCTAATCTTTCTGTTCAAGCGCCATCTAC”: the binding signal is 2.01 RPM ratio (pull-down/input).

Regarding “GATGATTGTTCTCCCAGCTGATGAATTGCTTCCTTCGAGTAAACAAATTTTCCTAATCTTTCTGTTCAAGCGCCATCTAC”, the binding signal is 1.06 RPM ratio (pull-down/input). For “GATGATTGTTCTCCCAGCTGATGAATTGGCTAAGTCGAGTAAACAAATTTTCCTAATCTTTCTGTTCAAGCGCCATCTAC” the value was 0.879 RPM ratio (pull-down/input); for “GATGATTGTTCTCCCAGCTGATGAATTTATTTCATCGAGTAAACAAATTTTCCTAATCTTTCTGTTCAAGCGCCATCTAC”, 1.16 RPM ratio (pull-down/input). The figure for “GATGATTGTTCTCCCAGCTGATGAATTATTCTTGTCGAGTAAACAAATTTTCCTAATCTTTCTGTTCAAGCGCCATCTAC” is 1.16 RPM ratio (pull-down/input).

For “GATGATTGTTCTCCCAGCTGATGAATTAGTATTGTCGAGTAAACAAATTTTCCTAATCTTTCTGTTCAAGCGCCATCTAC”, the binding signal was 2.55 RPM ratio (pull-down/input). The figure for “GATGATTGTTCTCCCAGCTGATGAATTGGGGACCTCGAGTAAACAAATTTTCCTAATCTTTCTGTTCAAGCGCCATCTAC” is 0.742 RPM ratio (pull-down/input); for “GATGATTGTTCTCCCAGCTGATGAATTCCAACTTTCGAGTAAACAAATTTTCCTAATCTTTCTGTTCAAGCGCCATCTAC” it is 0.884 RPM ratio (pull-down/input). Consider “GATGATTGTTCTCCCAGCTGATGAATTACACAAATCGAGTAAACAAATTTTCCTAATCTTTCTGTTCAAGCGCCATCTAC”, for which the binding signal is 1.77 RPM ratio (pull-down/input). The figure for “GATGATTGTTCTCCCAGCTGATGAATTATGATATTCGAGTAAACAAATTTTCCTAATCTTTCTGTTCAAGCGCCATCTAC” is 1.24 RPM ratio (pull-down/input); for “GATGATTGTTCTCCCAGCTGATGAATTCCCTGATTCGAGTAAACAAATTTTCCTAATCTTTCTGTTCAAGCGCCATCTAC” it is 0.807 RPM ratio (pull-down/input); for “GATGATTGTTCTCCCAGCTGATGAATTTATTGATTCGAGTAAACAAATTTTCCTAATCTTTCTGTTCAAGCGCCATCTAC” it is 1.86 RPM ratio (pull-down/input). The figure for “GATGATTGTTCTCCCAGCTGATGAATTCTTGGTTTCGAGTAAACAAATTTTCCTAATCTTTCTGTTCAAGCGCCATCTAC” is 0.962 RPM ratio (pull-down/input); for “GATGATTGTTCTCCCAGCTGATGAATTAACACATTCGAGTAAACAAATTTTCCTAATCTTTCTGTTCAAGCGCCATCTAC” it is 1.18 RPM ratio (pull-down/input); for “GATGATTGTTCTCCCAGCTGATGAATTATTTTATTCGAGTAAACAAATTTTCCTAATCTTTCTGTTCAAGCGCCATCTAC” it is 1.22 RPM ratio (pull-down/input). As to “GATGATTGTTCTCCCAGCTGATGAATTATTGTTTTCGAGTAAACAAATTTTCCTAATCTTTCTGTTCAAGCGCCATCTAC”, the binding signal is 2.83 RPM ratio (pull-down/input). For “GATGATTGTTCTCCCAGCTGATGAATTTTTCATCTCGAGTAAACAAATTTTCCTAATCTTTCTGTTCAAGCGCCATCTAC” the value was 0.937 RPM ratio (pull-down/input); for “GATGATTGTTCTCCCAGCTGATGAATTATTTACTTCGAGTAAACAAATTTTCCTAATCTTTCTGTTCAAGCGCCATCTAC”, 2.15 RPM ratio (pull-down/input); for “GATGATTGTTCTCCCAGCTGATGAATTTCACTAGTCGAGTAAACAAATTTTCCTAATCTTTCTGTTCAAGCGCCATCTAC”, 0.76 RPM ratio (pull-down/input).

The values above are taken from publication PMC12820563, “FoxP3 forms a head-to-head dimer in vivo and stabilizes its multimerization on adjacent microsatellites”.
